High-throughput results (PubChem BioAssay)
Rows were chosen to be rich in hits. Some 1.6% of all compounds tested hit in one or more screens of this group.
VLA-4 antagonist: blocks LDV-FITC ligand binding to Mn2+-activated human VLA-4 integrin | P13612 | Jurkat cells, LDV-FITC binding with Mn2+, flow cytometry; 100% = Mn2+-driven binding gain fully reversed | inhibition, % at 10 µM (by protocol) | actives 0.2% (n = 24,000) | AID 529;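 active = inhibition above 50%; inconclusive = compound itself fluorescent, judged against control cell fluorescence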;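 also: 0% = Mn2+ stimulated cells lacking compound and 100% = ligand binding without Mn2+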
Prostate diff: promotes differentiation of LNCaP prostate cells; flow cytometry side scatter, 4 d; side scatter shift, % at 10 µM; actives 0.56% (n = 24,000); AID 795;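 active = side scatter shift above 30%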;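 also: androgen-responsive LNCaP prostate cancer cells in charcoal-stripped serum medium; percent of cells past a gate set so DMSO wells show 10% shift; higher shift means more granular cells and more differentiation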
Jurkat autofluor: counter-screen for VLA-4 integrin: compound autofluorescence in Jurkat cells | fluorescence ratio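 (tested at 10 µM compound in the well)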 | flow cytometry; active compounds read high; 1 = vehicle-only cell background | actives 0.61% (n = 24,000);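 active = fluorescence ratio above 2.44, which is 1 plus 3 SD of all ratios; inconclusive = signal too bright to measure linearly, ratio around 10 or more; inactive = fluorescence ratio below 2.44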;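 also: green fluorescence of cells measured with 488 nm excitation and 530 nm emission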
Proteasome disasm: blocks ATP-dependent breakdown of the yeast 26S proteasome; inhibition of disassembly, % (concentration not given with the values); actives 0.2% (n = 24,000); AID 751; anti-FLAG beads, GFP-proteasome disassembly, flow cytometry;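 active = inhibition of disassembly above about 33%, limit read from the data; inconclusive = likely self-fluorescent, control bead median signal at least 40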;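 also: plate controls were ATP control with full disassembly for no effect and ATP-gamma-S intact proteasomes for full effect; higher percent means more bead fluorescence retained so stronger block of disassembly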
VLA-4 allo ag: allosterically activates the human VLA-4 integrin. Jurkat cells, LDV-FITC binding, flow cytometry. activation, % at 10 µM (by protocol). 24,000 tested, under 10 active. AID 528;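 active = fluorescent ligand binding to cells raised by more than 40% of the manganese-induced maximum; inconclusive = compound's own fluorescence above 85% of the ligand control signal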;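 also: 0% = ligand binding without compound and 100% = manganese-stimulated maximal binding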
The depositor's hits bear a star.

NC(=O)c1oc2ccccc2c1NC(=O)c1nc2ccccc2s1 was read as VLA-4 antagonist inconclusive, Prostate diff 22, Jurkat autofluor 5.4*, Proteasome disasm 10 and VLA-4 allo ag inconclusive.
`O=C(N1CCOCC1)N1CCC(NC(=O)C23CC4CC(CC(C4)C2)C3)CC1` gave VLA-4 antagonist -5, Prostate diff 6, Jurkat autofluor 0.95, Proteasome disasm 1 and VLA-4 allo ag 4.
For CCOC(=O)c1c(C)oc2c1c(C(c1ccncc1)N1CCOCC1)c(O)c1ccccc12 (stereo not given) the results were VLA-4 antagonist 14, Prostate diff 2, Jurkat autofluor 1.2, Proteasome disasm 0 and VLA-4 allo ag -18.
For CCN(CC)c1ccc(C=N/C(C#N)=C(\N)C#N)cc1 the results were VLA-4 antagonist inconclusive, Prostate diff 19, Jurkat autofluor 5.9*, Proteasome disasm inconclusive and VLA-4 allo ag inconclusive.
`Cc1nc2cc(Cl)c(Cl)cc2nc1C` gave VLA-4 antagonist inconclusive, Prostate diff 3, Jurkat autofluor 3.1*, Proteasome disasm -2 and VLA-4 allo ag inconclusive.
`COc1ccc(CC(=O)Nc2c3c(nn2-c2cccc(C)c2C)CS(=O)C3)cc1OC` (stereo not given) gave VLA-4 antagonist -9, Prostate diff 14, Jurkat autofluor 0.97, Proteasome disasm -1 and VLA-4 allo ag -2.
`CC(=O)Nc1ccc(S(=O)(=O)/N=C2\SCCN2S(=O)(=O)c2ccc(NC(C)=O)cc2)cc1` gave VLA-4 antagonist -11, Prostate diff 16, Jurkat autofluor 1.1, Proteasome disasm 0 and VLA-4 allo ag 5.
For N#Cc1cc2c(nc1SCC(=O)Nc1sc3c(c1C#N)CCC3)CCCCC2 the results were VLA-4 antagonist -10, Prostate diff 13, Jurkat autofluor 1.1, Proteasome disasm 105* and VLA-4 allo ag 0.
Screening Cc1cc(O)c(-c2cc(C(=O)Nc3ccc(S(=O)(=O)N4CCOCC4)cc3)[nH]n2)cc1C returned VLA-4 antagonist 56*, Prostate diff 27, Jurkat autofluor 1.1, Proteasome disasm 0 and VLA-4 allo ag -24.
For CCN(CC)c1ccc(NC(=O)C2CCCN(S(=O)(=O)c3cnc[nH]3)C2)c(C)c1 (stereo not given) the results were VLA-4 antagonist 7, Prostate diff 13, Jurkat autofluor 1.1, Proteasome disasm -1 and VLA-4 allo ag -3.
For Cn1c(CN2CCOCC2)nnc1SCC(=O)NCCc1ccccc1 the results were VLA-4 antagonist -8, Prostate diff 13, Jurkat autofluor 1.1, Proteasome disasm 3 and VLA-4 allo ag -4.
For Cc1cccc(N2CCN(C(=O)C3CCCN(S(=O)(=O)c4cccc5cccnc45)C3)CC2)c1C (stereo not given) the results were VLA-4 antagonist -11, Prostate diff 16, Jurkat autofluor 1.1, Proteasome disasm -1 and VLA-4 allo ag -5.
`Cn1c2ccccc2c2c(C(=O)N3CCN(c4ccccn4)CC3)cn(C3CCCC3)c(=O)c21` gave VLA-4 antagonist 28, Prostate diff 5, Jurkat autofluor 1.1, Proteasome disasm -1 and VLA-4 allo ag -5.
c1ccc(N2CCN(c3nc4ccccc4n4nnnc34)CC2)cc1 was read as VLA-4 antagonist inconclusive, Prostate diff 3, Jurkat autofluor inconclusive, Proteasome disasm -3 and VLA-4 allo ag inconclusive.
For CCOc1ccccc1C1CC(c2ccc(Br)cc2)Nc2nc(N)nn21 (stereo not given) the results were VLA-4 antagonist -12, Prostate diff 4, Jurkat autofluor 1, Proteasome disasm 0 and VLA-4 allo ag 2.
Screening COc1ccc2c(c1)C(=O)N(c1ccccc1OC)C(=O)C2 returned VLA-4 antagonist inconclusive, Prostate diff 9, Jurkat autofluor 6.3*, Proteasome disasm 1 and VLA-4 allo ag inconclusive.
Screening O=C(OC1CCCCC1)c1ccc2c(c1)C1C=CCC1C(C(=O)O)N2 (stereo not given) returned VLA-4 antagonist inconclusive, Prostate diff 8, Jurkat autofluor 3.8*, Proteasome disasm 0 and VLA-4 allo ag inconclusive.
N=c1c(C(=O)NC2CCCC2)cc2c(=O)n3ccccc3nc2n1C1CCCC1 was read as VLA-4 antagonist inconclusive, Prostate diff 68*, Jurkat autofluor 1.1, Proteasome disasm 10 and VLA-4 allo ag inconclusive.
CSc1ccc(C2NC(=O)c3c(sc4c3CCN(C)C4)N2)cc1 (stereo not given) was read as VLA-4 antagonist inconclusive, Prostate diff 13, Jurkat autofluor 4.7*, Proteasome disasm 4 and VLA-4 allo ag inconclusive.
`CCN1CCCC1CNC(=O)C1CCN(Cc2nc(-c3cccc(Br)c3)oc2C)CC1` (stereo not given) gave VLA-4 antagonist -1, Prostate diff 63*, Jurkat autofluor 1, Proteasome disasm 4 and VLA-4 allo ag 4.
For COc1ccc(CNC(=O)c2cc(C3CC3)on2)cc1 the results were VLA-4 antagonist 6, Prostate diff 11, Jurkat autofluor 1, Proteasome disasm 1 and VLA-4 allo ag 2.
`CN1CC=C2C(C#N)=C(N)C(C#N)(C#N)C(c3cccc(Cl)c3Cl)C2C1` (stereo not given) gave VLA-4 antagonist inconclusive, Prostate diff 4, Jurkat autofluor 2.7*, Proteasome disasm 17 and VLA-4 allo ag inconclusive.
COc1cccc(NC(=O)CCSc2nnc3scc(-c4ccccc4)n23)c1 was read as VLA-4 antagonist -6, Prostate diff 1, Jurkat autofluor 1.1, Proteasome disasm 1 and VLA-4 allo ag -3.
For CCc1ccc(-c2nc(CN3CCC(C(=O)NCCc4ccc(OC)c(OC)c4)CC3)c(C)o2)cc1 the results were VLA-4 antagonist inconclusive, Prostate diff 32*, Jurkat autofluor 1.2, Proteasome disasm 5 and VLA-4 allo ag inconclusive.
For CCOc1cc(C2NC(=O)N(C)C(C)=C2C(=O)OC)cc(Br)c1O (stereo not given) the results were VLA-4 antagonist inconclusive, Prostate diff 10, Jurkat autofluor 4.3*, Proteasome disasm 16 and VLA-4 allo ag inconclusive.
For Cn1c2ccccc2c2c(C(=O)O)cn(C3CCCC3)c(=O)c21 the results were VLA-4 antagonist 51*, Prostate diff 16, Jurkat autofluor 1.1, Proteasome disasm 0 and VLA-4 allo ag -21.
For COc1ccc(S(=O)(=O)N2CCC(C(=O)Nc3ccccc3C)CC2)c2cccnc12 the results were VLA-4 antagonist 3, Prostate diff 12, Jurkat autofluor 0.95, Proteasome disasm 1 and VLA-4 allo ag 1.
`c1ccc(CCNc2nc3ccccc3n3nnnc23)cc1` gave VLA-4 antagonist inconclusive, Prostate diff 4, Jurkat autofluor 9.2*, Proteasome disasm 1 and VLA-4 allo ag inconclusive.
Screening CCOCCOC(=O)C1=C(C)N(C)C(=O)NC1c1cc(Cl)c(O)c(OC)c1 (stereo not given) returned VLA-4 antagonist -14, Prostate diff 4, Jurkat autofluor 1.2, Proteasome disasm 0 and VLA-4 allo ag 1.
For CC(=O)N1c2ccc(S(=O)(=O)CCC(=O)O)cc2CC1C (stereo not given) the results were VLA-4 antagonist 61*, Prostate diff 9, Jurkat autofluor 1.1, Proteasome disasm -1 and VLA-4 allo ag -3.
For COc1cccc(-c2nnc3sc(-c4ccc(C)cc4)nn23)c1 the results were VLA-4 antagonist -10, Prostate diff 9, Jurkat autofluor 1.1, Proteasome disasm -1 and VLA-4 allo ag 6.
